Screening data from PubChem.
Shown are actives, neighbours in structure and some others; about 2.1% of the full set was active somewhere.
aSyn yeast inh – rescues yeast growth from alpha-synuclein toxicity; Yeast expressing alpha-synuclein, growth rescue, BacTiter-Glo, 24 h; Potency, µM (top dose mostly 46.1 µM), for inactives: at the top dose growth rescue (activation), most hits filed as activators; hit rate 0.14% among 370,000; further: % of control where 0% means no effect; nearly all actives have a fitted effect of over 65% in size
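Galactose-induced alpha-syn yeast (OD600=0.02, raffinose-pregrown) + pinned cpd, 24 hr, 30 deg C; growth by BacTiter-Glo luminescence. Growth restoration scores as activation.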
Abeta yeast res – compounds reversing amyloid beta toxicity in yeast; AID 1347071; yeast expressing A-beta42, growth rescue, OD600, 48 h; response scale: 0% DMSO, 100% iron-clioquinol control; hit rate 0.063% among 410,000; Potency, µM (highest dose often 46.1 µM), hits mostly activators; further: nearly all actives have a fitted effect of over 55% in size
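Yeast growth medium received pinned compounds, then yeast cells expressing toxic A-beta were added; plates incubated at 30 C for 48 hr. Growth read as absorbance at 600 nm, normalized to DMSO and equimolar FeCl3 plus clioquinol controls.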
TDP43 rescue – TDP-43 toxicity inhibition in yeast; Potency, µM (doses to about 46.1 µM), inactives show top-dose growth rescue (activation), actives largely listed as activators; TDP-43 expressing yeast growth rescue, BacTiter-Glo, 24 h; hit rate 1.8% among 410,000; AID 652104; further: % of control where 0% means no effect; nearly all actives have a fitted effect of over 50% in size
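In this qHTS, compounds that restore growth of yeast expressing TDP-43 appear as activators. Cells (OD600=0.02, galactose medium, raffinose-pregrown) are incubated with compound 24 hr at 30 deg C and growth is quantified by BacTiter-Glo.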
FUS yeast rescue – suppressors of FUS proteinopathy in yeast; hit rate 0.24% among 390,000; S. cerevisiae FUS-expressing, growth rescue, OD600, 24 h; Potency, µM (titrated, usually from 76.6 µM), most hits filed as activators; AID 1347120;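 further: plate controls were DMSO vehicle for no effect and reference control for full effect; nearly all actives have a fitted effect of over 55% in size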
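FUS-expressing yeast, raffinose-pregrown, induced in 2% galactose minimal medium at OD 0.005; compounds in a dilution series, 24hr at 30C. Growth restoration read as absorbance at 600 nm. CP55940 positive control, DMSO negative.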
* marks the source's active call; other numbers are inactive results; i = inactive; u = inconclusive; x = no result shown; [ ] = remark or other dose. The call rests on the fitted dose curve; in most records, active means well fitted curve in the direction sought with a large enough effect; inconclusive means small, poorly fitted or top-dose-only effect, or another doubt; inactive means no such curve, though single readings can be large; an effect the other way counts as inactive or inconclusive. Potency means the concentration at half of the fitted maximal effect.

SMILES	aSyn yeast inh	Abeta yeast res	TDP43 rescue	FUS yeast rescue
CC1(C)Cc2c(C#N)c(NCCCO)nc(-c3ccccc3)c2CO1	3%	i	13µM*	i
Cc1ccccc1C(=O)NNC(=S)NC(=O)c1ccc(Cl)cc1Cl	1.6µM*	u	10µM*	i
CCOc1ccc(N2C(=O)/C(=C\c3ccccc3OC)S(=O)(=O)C2c2cccc([N+](=O)[O-])c2)cc1 (configuration not stated)	-52%	i	11µM*	i
Cc1ccc(-c2nc3cccnc3o2)cc1NC(=O)COc1ccc(Cl)cc1C	-3%	i	12%	i
COC(=O)[C@]1(C#N)CC(=O)N(Cc2ccc(Cl)cc2)[C@@H]1c1ccc(OC)cc1	x	x	x	i
Cc1nc2ccccc2c(=O)n1NC(=O)c1ccc(C(C)(C)C)cc1	-9%	i	15%	i
COC(=O)c1ccccc1NC(=O)COc1ccccc1	4%	i	5%	i
Cc1cccc(-c2nnc(SCc3ccccc3)o2)c1	0%	i	11µM*	i
COCCNc1nc(Oc2cccc3ccccc23)c2sccc2n1	18%	i	16µM*	i
COc1ccc(N/N=C(/C(C)=O)N2CCCc3ccccc32)cc1	-3%	i	20µM*	i
O=C(Nc1ccccc1)N1CCN(c2nc3ccccc3s2)CC1	6%	i	22µM*	i
COc1ccc(C(O)c2nc(-c3ccc(C)c(C)c3)cs2)cc1 (configuration not stated)	10µM*	i	u	i
Cc1cccc(NC(=O)c2c(C)oc3ncn(CC(C)C)c(=O)c23)n1	x	i	23%	i
O=C(CSc1ccc(-c2nc3ccccc3[nH]2)cn1)N1CCN(C(=O)c2ccco2)CC1	0%	i	0%	14µM*
Fc1ccc(C[n+]2csc3ccccc32)cc1	-9%	i	28µM*	x
COc1cc(-c2c(C(=O)c3ccccc3)[nH]c(N)c2C(N)=O)ccc1O	x	x	x	i
CN(CC1COc2ccccc2O1)C(=O)CCNS(=O)(=O)c1ccc(F)c(Cl)c1 (configuration not stated)	2%	u	22µM*	i
CCC1COCCS(=O)(=O)N1Cc1cccc(Cl)c1 (configuration not stated)	4%	i	u	i
Cc1ccc(CNC(=O)c2sc3nc4n(c(=O)c3c2C)CCCCC4)cc1	x	i	25µM*	i
Cc1ccc2nc(NC(=O)CCn3cccc3)sc2c1	12%	i	17%	i
CC(C)(C)c1ccc(OCCNC(=S)Nc2ccccc2)cc1	-1%	i	13µM*	i
Cc1cc(F)ccc1-c1cc(C(=O)NCC2CCCCC2)[nH]n1	-6%	i	12%	i
COc1ccc(CCNC(=O)c2cc(-c3ccc(C)c(C)c3)nc3ccccc23)cc1OC	x	i	10%	u
O=c1c2ccccc2n(Cc2ccno2)n1[C@@H](Cc1ccccc1)Cn1cc(C2CCCC2)nn1	x	x	x	i
O=C1CN(C(=O)c2ccc(S(=O)(=O)N3CCCC3)cc2)C(c2ccccc2)c2cc(Cl)ccc2N1 (configuration not stated)	x	i	12%	u
SMILES	aSyn yeast inh	Abeta yeast res	TDP43 rescue	FUS yeast rescue
COc1cc(Cl)c(C)cc1NC(=O)CSCc1nc(-c2ccc(OC)c(OC)c2)no1	x	i	0%	i
CCc1ccc(S(=O)(=O)Nc2ccc3[nH]c(=O)sc3c2)cc1	x	i	16%	i
Cc1ccc(O)c(C(=O)C=Cc2ccccc2)c1	u	i	13µM*	x
Cc1cnc2c(C)cccc2c1/C=C/c1ccc(N(C)C)cc1	6%	x	x	x
CCN(CC)c1ccc(/C=N/NC(=O)Cc2nnc(NC(=O)Nc3ccccc3)s2)cc1	1%	i	2%	18µM*
O=C(NCc1cccc(Cl)c1)c1cccc2c(-c3cccnc3)coc12	17%	i	18µM*	u
Cc1ccc(NC(=O)CN(C)C(=O)c2cccnc2Nc2cccc(C(F)(F)F)c2)cc1	-55%	i	20µM*	i
N/C(=N\OC(=O)N1c2ccccc2Sc2ccccc21)c1ccccc1	-73%	i	3.5µM*	i
CCOC(=O)N1C(=O)C[C@](Sc2ccc(OC)cc2)(C(=O)N2CCOCC2)[C@H]1c1ccc(OC)cc1	x	x	x	i
COc1cc(/C=C(\C#N)C(N)=O)ccc1OS(=O)(=O)c1ccc(C)cc1	-6%	i	18µM*	i
CCCCC#Cc1nc(NC)c2ncn([C@@H]3O[C@H](CO)[C@@H](O)[C@H]3O)c2n1	5%	x	x	x
CC(C)N1C2OC(C3OC4C(O3)N(C(C)C)S(=O)(=O)N4C(C)C)OC2N(C(C)C)S1(=O)=O (configuration not stated)	7.1µM*	i	u	i
CCOc1ccc(-c2nc(C#N)c(NCc3ccc4c(c3)OCO4)o2)cc1	1%	i	21%	i
CCc1ccc(NC(=O)CN(c2ccc(C)cc2)S(=O)(=O)c2cccs2)cc1	x	i	6%	i
Cc1nc2nc(SCC(=O)NCCc3ccccc3)nn2c(C)c1Cc1c(F)cccc1Cl	x	i	22µM*	u
O=C(c1ccc2c(c1)OCCO2)N1CCN(c2nc(-c3cccs3)nc3ccccc23)CC1	-18%	x	x	x
C[N+]1(C)[C@H]2CC[C@H]1CC(OC(=O)C(O)c1ccccc1)C2 (some centres not stated)	x	x	x	i
Cc1ccc(C)c(NC(=S)NCCSc2ccc(Cl)cc2)c1	-5%	i	21%	x
O=C(CSc1ccc2c(c1)OCCO2)NCCc1ccc(Cl)cc1Cl	u	i	11µM*	x
Nc1nc2c(s1)COc1ccccc1-2	-35%	i	-59%	i
CCOC(=O)c1cccc2c1-c1ccccc1/C2=N/O	-13%	i	14µM*	i
O=S1(=O)c2c(cccc2N2CCC[C@H]2CO)OCCCN1C1CC1	x	x	x	i
CCOC(=O)CC(NS(=O)(=O)c1ccc2[nH]c3c(c2c1)CCCC3)c1ccccc1Cl (configuration not stated)	16µM*	i	20µM*	u
Cn1nc(C(=O)NCc2ccc(F)cc2)c2c1-c1ccccc1S(=O)(=O)C2	1%	i	10%	u
CS(=O)(=O)c1nc([N+](=O)[O-])nn1CCCc1ccccc1	-14%	i	18µM*	i
CCn1c(C(=O)N2CCC(C(=O)N3CCN(c4ccc(OC)cc4)CC3)CC2)cc2sccc21	x	i	22µM*	i
COc1ccc(OC)c(NS(=O)(=O)c2ccc(Br)s2)c1	x	i	22µM*	i
